The panel holds about 83,000 compounds, 20% with a hit somewhere; the sample as a whole holds those more often.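 Compound tested at a single concentration for 48 hours in 96-well plates; a percent growth value below 10 was scored as active.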 Values without a mark were called inactive. Active and inactive are the calls of the source.

The subject of this test is HS 578T breast. The test can be described thus: NCI-60 one-dose screen, 48 h (100 = growth as untreated, 0 = no growth, -100 = all killed). Conditions: 10 µM. The procedure:
Growth inhibition of the HS 578T human tumor cell line is measured as a screen for anti-cancer activity. Cells are grown in 96 well plates and exposed to the test compound for 48 hours. Compounds are tested at a single concentration, which is 10^-5 M for most compounds. The reported endpoint is percent growth (GI% or GIPRCNT), where numbers from 0 - 100% represent growth inhibition, and numbers from -100% - 0 represent cell death. For example, a value of 40 represents 60% growth inhibition. A value of 0 means no net growth occurred over the course of the experiment. A value of -40 indicates 40% of cells at the beginning of the experiment died by the end of the experiment. A value of -100 means all cells are dead at the end of the experiment.
NCI-60 Human Tumor Cell Lines Screen was performed using the standard one-dose NCI protocol, which is described in more detail at https://dtp.cancer.gov/discovery_development/nci-60/default.htm.
Compounds with GIPRCNT values below 10 were considered active. Activity score was based on GIPRCNT using the following formula: […]
Score is 0 for GIPRCNT values of 100 or above, 50 for GIPRCNT values of 0, and 100 for GIPRCNT values of -100.
With `COc1cc(/C=N\Nc2ccccc2)ccc1OC(=O)c1ccccc1`, the growth was 87.6%.

Turning to `C=CCOC(=O)C(=O)OCC=C`, the growth was 130%.

On to `c1ccc(Sc2ccccc2)cc1`, for which the growth is 115%.

With `NCC(=O)CCC(=O)O`, the growth is 108%.

For `CC(C)CCCC(=O)O`, the growth was 103%.

Take `CC[N+](C)(CC)CCO`: the growth is 107%.

Turning to `CCNCCCCNCCCCNCCCCNCCCCNCC`, the growth was 76.2%.

As to `CCCCC1(CC)COC(CCC)OC1` (stereo not given), the growth was 109%.

In the case of `C=CCNc1ccccc1`, the growth is 110%.

`CN(C)/N=C/c1ccccc1O`: the growth is 99.7%.

In the case of `CC(C)OC(=O)c1cc(NC(=S)OC(C)C)ccc1Cl`, the growth is -29% (active).

In the case of `c1c(-c2cc(C3CC3)[nH]n2)n[nH]c1C1CC1`, the growth was 101%.

`O=C1N(C[P+](c2ccccc2)(c2ccccc2)c2ccccc2)CCCN1C[P+](c1ccccc1)(c1ccccc1)c1ccccc1`: the growth is 99.8%.

For the molecule `CC(=O)c1sc2c(c1OC(=O)c1ccc(Cl)cc1Cl)c(=O)n(-c1ccccc1)c(=S)n2-c1ccccc1`, the growth is -26.8% (active).

As to `S=C1NCc2cncnc2N1`, the growth was 105%.

With `CCC(C#N)(CC)c1ccccc1`, the growth was 108%.

Take `O=C1C=CC2=C3c4cc(O)c(O)cc4CC3(O)COC2=C1O` (stereo not given): the growth was 115%.

`COCCCC/C(=N\OCCN)c1ccc(C(F)(F)F)cc1`: the growth is 97.6%.

In the case of `O=C(CN1CCNCC1)N1CCOCC1`, the growth was 102%.

Regarding `O=C(O)c1cc([N+](=O)[O-])ccc1Cl`, the growth was 119%.

As to `Cc1cc(NC(=O)CSCC(=O)O)no1`, the growth is 78%.

Consider `O=[N+]([O-])c1ccc(N=Nc2ccccc2)cc1`, for which the growth is 119%.

For `COc1cc(CN)ccc1O`, the growth was 102%.

On to `Cc1nc2ccccc2c2nnc(SCC(=O)N(Cc3ccccc3)c3ccccc3)n12`, for which the growth is 93.9%.

As for `CCS(=O)(=O)c1cc(=O)[nH]c(=O)[nH]1`, the growth is 113%.

Regarding `CCC(C)(O)c1ccc(C)cc1` (stereo not given), the growth is 112%.

With `CN(C)CCN(Cc1ccccc1)c1ccccc1`, the growth was 112%.

In the case of `CN(c1ccccc1)c1ncnc2c1ncn2C`, the growth is 103%.

`COc1ccc(C(=O)C(Br)C(Br)C(=O)O)cc1` (stereo not given): the growth is 99.6%.

`CN1C(=O)CN2CCc3ccccc3C2c2cc(Cl)ccc21` (stereo not given): the growth is -5.49% (active).

For the molecule `CN(C)C(C)(C)CC(C)(C)C`, the growth was 104%.

`C=CC(=O)OCCCCCCCC`: the growth was 109%.

Take `Cc1ccc(C)n1-c1ccsc1C(=O)NNC(=O)CCl`: the growth was 92.7%.

Regarding `COC(=O)c1[nH]c(=O)c(C#N)c(C(=O)OC)c1C(=O)c1ccccc1`, the growth is 84.4%.

For the molecule `C=CCNC(=O)c1ccc(OC)cc1`, the growth is 221%.

For the molecule `CCC(O)CC(CC)CO` (stereo not given), the growth was 130%.

As for `COc1cccc(Sc2ccc([N+](=O)[O-])c3no[n+]([O-])c23)c1`, the growth was 67.9%.

In the case of `CCCCCCCCO`, the growth was 111%.

Regarding `O=C(CCl)Nc1ccc2c(c1)C(=O)c1ccc(NC(=O)CCl)cc1C2=O`, the growth was 6.19% (active).

Turning to `O=[N+]([O-])c1ccccc1N=Nc1ccc(O)cc1O`, the growth is 131%.

Source of the values: PubChem BioAssay (NCI).
